This note sets out measurements from PubChem BioAssay.

Structures are written as SMILES. Values without a mark were called inactive.

The target of the test is Homeobox protein Hox-A13 (Mus musculus) (UniProt Q62424). Nature of the test: disruptors of Hoxa13 oligonucleotide interaction – biochemical, fluorescence polarization, labeled oligonucleotide, primary screen (AID 1185). Conditions: Hoxa13:DNA binding, 15 min, higher = more signal, called active from +8 up or from −8 down. (In general: Fluorescence polarisation rises when a labelled molecule tumbles more slowly, as on binding a larger partner.)
Homeobox protein Hox-A13 (Mus musculus), sequence (Q62424 whole entry, looked up): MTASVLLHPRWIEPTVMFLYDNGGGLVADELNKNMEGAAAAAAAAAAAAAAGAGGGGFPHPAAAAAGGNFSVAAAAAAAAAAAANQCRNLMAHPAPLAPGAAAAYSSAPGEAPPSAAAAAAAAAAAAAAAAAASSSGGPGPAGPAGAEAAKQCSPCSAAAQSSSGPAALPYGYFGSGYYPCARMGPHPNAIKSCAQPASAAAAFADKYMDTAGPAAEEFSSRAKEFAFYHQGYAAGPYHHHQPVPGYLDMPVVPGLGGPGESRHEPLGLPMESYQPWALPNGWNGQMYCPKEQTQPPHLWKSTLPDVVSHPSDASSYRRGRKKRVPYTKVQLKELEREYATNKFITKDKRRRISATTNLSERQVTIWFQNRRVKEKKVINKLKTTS
As to `CO[C@@H]1COC(=O)[C@H](C)NC(=O)CC=C[C@@H](C)[C@H](OC)COC(=O)[C@H](C)NC(=O)CC=C[C@H]1C`, the z-score is 0.229. Next, `COC(=O)C1=C(C)N(Cc2ccccc2)c2c(C(=O)OC)c(C(=O)OC)c(C(=O)OC)c(=O)n2[C@@H]1c1ccccc1`: -2.2; `COc1cccc([C@H]2N[C@H](C(=O)O)CC[C@@H]2C)c1`: 3.05; `CO[C@H]1COC(=O)CC=C[C@H](C)[C@@H](OC)COC(=O)CC=C[C@@H]1C`: -0.307. The same measure for `CCN1C(C)=C(C(=O)OC)[C@@H](c2ccccc2)N2C(=O)[C@](O)(C(=O)OC)[C@@H](c3ccccc3)C(C(C)=O)=C12`: -1.27; for `CO[C@H]1COC(=O)[C@H](Cc2ccccc2)NC(=O)CC=C[C@@H](C)[C@H](OC)COC(=O)CC=C[C@@H]1C`: 1.05. Next, `CO[C@@H]1COC(=O)CC=C[C@H](C)COC(=O)[C@H](Cc2ccccc2)NC(=O)CC=C[C@H]1C`: -0.631; `C[C@@H]1CC[C@H]2C(=O)N3CCC[C@H]3C(=O)N2[C@H]1c1ccc(Br)cc1`: 0.0636. For the compound `C[C@@H]1CC[C@H]2C(=O)N3[C@@H](CC[C@@H](C)[C@@H]3c3cccc(N4CCOCC4)c3)C(=O)N2[C@H]1c1cccc(Br)c1`, the z-score is -5.55.
